From PubChem BioAssay
esBAF inh – blocks esBAF chromatin remodeling in mouse ES cells. reporter increase, % at 12.5 µM. AID 602393. Bmi1-luciferase knock-in reporter, 24 h; 100% = twice the neutral-well signal. 2% of 350,000 active; in the data active = activation above about 40%; inconclusive = no clear call, values can overlap the other calls;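 note: 0% = median of the plate's neutral control wells and 100% = double that signal; a rise in the Bmi1 reporter signal indicates esBAF inhibition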
Wnt act – activators of Wnt/beta-catenin signaling | AID 743398 | 1.2% of 300,000 active | activation, % at 9.35 µM | Wnt/beta-catenin reporter cell assay, activator, plate reader; in the data active = activation above about 30%, passing the limit was not always enough; inconclusive = no clear call, values can overlap the other calls;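 note: 0% = neutral control wells and 100% = positive control wells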
C2C12 statin – suppression of simvastatin myotoxicity | C2C12 myotubes + simvastatin, ATP luminescence, 48 h; scaled: DMSO 0, geranylgeraniol control 100 | rescue of ATP level, % at 7.49 µM | 0.78% of 330,000 active | AID 602340;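 active = mean ATP rescue above about 67%, or every replicate alone reaching that limit, limit read from the data, passing the limit was not always enough; inconclusive = no clear call, values can overlap the other calls; inactive = mean under the limit and some replicate under it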;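 note: myotubes were challenged with 10 µM simvastatin during compound exposure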
EBV LMP1 NFkB – Epstein-Barr LMP1 NF-kappaB reporter inhibition. AID 504558. LMP1-induced NF-kappaB luciferase reporter cells, luminescence. inhibition, % at 12.5 µM. 0.69% of 350,000 active; in the data active = inhibition above about 41%; inconclusive = no clear call, values can overlap the other calls;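 note: 0% = neutral control wells and 100% = reference inhibitor control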
MITF TRPM1 inh – inhibitors of MITF-driven TRPM1 promoter in melanoma cells. SK-MEL-5 TRPM1 promoter luciferase, 24 h. inhibition, % at 12.5 µM. 0.83% of 330,000 active;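 active = mean inhibition across replicates of 60% or more, whatever share of single replicates reaches that level; inconclusive = some that reach 60%, reason not given; inactive = mean inhibition across replicates below 60%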
MITF act – increases MITF-driven TRPM1 promoter luciferase signal; SK-MEL-5 TRPM1-promoter luciferase, 24 h; % of positive control, neutral wells = 0; activation, % at 12.5 µM; 0.75% of 300,000 active; AID 588334;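 active = mean activation of at least 80% with every replicate also reaching 80%; inconclusive = mean reaches 80% but some replicate falls short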;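 note: 0% = neutral control wells and 100% = parthenolide positive control wells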
An asterisk follows results filed as active; u = inconclusive; x = no result shown. Only some compounds are listed: those with a hit (about 4% of all), similar ones and a draw of the others.

SMILES | esBAF inh | Wnt act | C2C12 statin | EBV LMP1 NFkB | MITF TRPM1 inh | MITF act
CCC(Sc1ncnc2c1nnn2-c1ccc(F)cc1)C(=O)OC (stereo not given) | 10 | 2 | 4 | 2 | -2 | 6
O=C(CSc1nnnn1-c1ccccc1)NC(=O)NCc1ccco1 | 6 | -3 | 95* | -3 | 3 | x
Cc1cc(C(=O)COC(=O)c2cccc(S(=O)(=O)N(C)C)c2)c(C)n1CC1CCCO1 (stereo not given) | x | 37* | 1 | -4 | -83 | u
Cc1ccccc1C(=O)NCCSc1ccccc1 | 55* | x | -1 | -32 | -92 | 96*
CC(=O)c1ccc2oc3ccccc3c(=O)c2c1 | 44* | 11 | 8 | -9 | -75 | 80*
CCOc1ccc(CCNC(=O)c2ccc(CS(=O)Cc3cccc(Cl)c3)o2)cc1 (stereo not given) | 22 | -1 | u | -9 | -3 | 5
COC(=O)C(NC(=O)COc1ccccc1)(Nc1nc2c(s1)CCCC2)C(F)(F)F (stereo not given) | 4 | -3 | 18 | 3 | 4 | 0
CCCCn1nnc(NC(=O)c2ccc(-c3cccc(Cl)c3)o2)n1 | 10 | x | 6 | -4 | -34 | 32
COc1ccccc1C(=O)NCCC(=O)NC1CCCCC1C (stereo not given) | -4 | -2 | -3 | 2 | 1 | -3
CC(C)(C)c1ccc(C(=O)N/C(N)=N/c2nc3ccccc3o2)cc1 | 1 | x | 10 | 8 | 7 | -7
O=C1OC(/C=C/c2ccc(Cl)cc2Cl)=NC/1=C\c1cccs1 | x | -1 | x | -14 | -1 | 2
Cc1ccc(NC(=O)c2cc(Cl)nc3ccccc23)cc1 | -3 | x | -4 | -7 | 9 | x
CCOC(=O)C1CCN(C(=O)c2cc3c(ccc4ccccc43)o2)CC1 | 71* | 42* | -10 | -31 | -94 | 96*
C[C@H](CO)N1C[C@H](C)[C@@H](CN(C)Cc2ccc(-c3ccccc3)cc2)Oc2ccc(NC(=O)Cc3cn(C)c4ccccc34)cc2CC1=O | -2 | x | 102* | x | x | x
CCOc1ccccc1/C=N/Nc1ccccc1[N+](=O)[O-] | 54* | x | 29 | -19 | -69 | 72
C=C(C)CNC(=S)Nc1nc2c(cc1C(=O)OCC)CCCC2 | 62* | 30 | -4 | -44 | -80 | 83*
CCc1cc2c(=O)c(-c3cnn(-c4ccccc4)c3)coc2c(CN2CCOCC2)c1O | 54* | -1 | -22 | 9 | -32 | 34
CC(C)c1ccc(OCc2ccc(C(=O)N(C)C)o2)cc1 | 57* | 45* | -26 | -26 | -79 | 91*
N#Cc1cc2cc3c(cc2nc1N1CCCCC1)OCCO3 | 70* | 32* | 13 | -19 | -98 | 102*
COc1cccc2cc(C(=O)NCCC3=CCCCC3)c(=O)oc12 | 5 | -2 | -2 | 2 | -2 | 1
Cc1ccc2cc(CN(CC3CCCO3)C(=O)Nc3ccccc3F)c3nnnn3c2c1 (stereo not given) | 45* | 2 | 4 | -16 | -23 | 29
Cc1cccc(C(=O)NNC(=O)c2ccc(F)cc2)c1 | x | 3 | x | -8 | -15 | 15
Cc1cnc(C(=O)OCC(=O)NCc2ccccc2)cn1 | -5 | -2 | 10 | -15 | 0 | x
O=C(Nc1cccnc1)c1cc(-c2cc(Cl)ccc2O)n[nH]1 | x | 38* | x | -33 | -82 | u
Nc1nc2c(ccc3ccccc32)s1 | x | -1 | x | 1 | -32 | x
SMILES | esBAF inh | Wnt act | C2C12 statin | EBV LMP1 NFkB | MITF TRPM1 inh | MITF act
CN(CC(=O)Nc1ccc(F)cc1)C(=O)c1cn(-c2ccccc2)nc1-c1cccs1 | 1 | 2 | 4 | -3 | 5 | -4
CNc1cc(Cl)nc(SC)n1 | x | -1 | x | -5 | 3 | -1
Cc1c(Cl)cccc1Nc1nc(N)nc(CSc2ncccn2)n1 | 52* | 3 | 39 | -5 | 0 | 1
COc1ccc(C2=Nn3c(nnc3-c3ccccc3F)SC2)cc1OC1CCCC1 | 11 | 36* | -13 | 55* | -2 | 3
COc1ccc(C2CC(=O)N(C)c3ccccc3S2)cc1OC (stereo not given) | 28 | 54* | 4 | 1 | -28 | 35
COc1ccc(-c2csc(-c3ccc(C(=O)O)cc3)n2)cc1 | x | -5 | x | -76 | -60 | 62
Cc1ccc2oc(/N=C(\N)NC(=O)C3CC3)nc2c1 | -28 | 10 | -40 | 36 | 6 | -5
CSc1nc(Cl)cc(Nc2ccc(O)cc2)n1 | x | 38* | x | -12 | -22 | 20
COc1ccccc1C(=O)Nc1nc2ccc(S(C)(=O)=O)cc2s1 | 49* | x | -12 | -4 | -60 | 60
Cc1cccc(NC(=S)NC(=O)C2CC2)c1 | 22 | x | -22 | -9 | -3 | 1
Cc1ccc(-c2nnc(SCC(C)C)n2C)cc1 | 55* | 61* | -12 | -20 | -30 | 28
Cn1cnc2c1c(=O)n(Cc1cccc(F)c1)c(=O)n2C | -4 | 1 | 27 | -4 | 6 | x
CCOC(=O)N1CCN(C(=O)CS(=O)(=O)c2cn(Cc3ccccc3Cl)c3ccccc23)CC1 | 5 | 4 | 1 | 12 | 0 | 0
Clc1ccc2c(N/N=C/c3ccccc3Br)ccnc2c1 | x | 2 | x | -28 | 83* | -84
COCCNC(=O)C(c1ccc(C)o1)N(Cc1ccc(OC)cc1)C(=O)Cn1nnc2ccccc21 (stereo not given) | 5 | 4 | 104* | -6 | 2 | 0
Fc1ccc(-c2nc(-c3cccs3)[nH]c2-c2ccc(F)cc2)cc1 | x | -1 | x | 2 | 16 | -16
CC(=O)Nc1ccc(NC(=O)c2cc(-c3ccc(F)cc3C)n[nH]2)cc1 | 61* | 13 | -8 | x | x | x
CCOC(=O)c1c(C)oc2c1cc(O)c1ccccc12 | x | x | x | 10 | -45 | 47
COC(=O)c1ccccc1NC(=O)c1noc2c1CCC2 | 3 | x | 4 | -2 | -10 | 9
O=C(CCCC(=O)NC1CCCCC1)Nc1ccc([N+](=O)[O-])cc1 | 2 | -1 | -2 | 7 | 6 | x
Cc1cccc(C(=O)N=c2sccn2C)c1[N+](=O)[O-] | 56* | 6 | 4 | -16 | -95 | 100*
COc1ccc(N2C(=O)c3ccccc3C2O)cc1 (stereo not given) | 27 | 44* | -9 | -5 | -21 | 21
O=C(Nc1ccccc1)C(=O)Nc1cccnc1 | 2 | 41* | -17 | 9 | -35 | 33
